NPC1 prom act: activates the NPC1 promoter; Huh7 NPC1 promoter luciferase reporter, 24 h; Potency, µM (top dose mostly 9.22 µM), usual class: activators; 320,000 tested, 2.4% active; note: nearly all actives have a fitted effect of over 60% in size
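Readout is luciferase luminescence, reflecting NPC1 promoter activation in stably transfected Huh7 cells after 24 h compound exposure at 37 °C in reduced-serum medium with 10% FBS.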
Rab9 prom act: activates the Rab9 promoter; Huh7 Rab9 promoter-luciferase reporter, luminescence, 24 h; Potency, µM (series often up to 9.22 µM), hits mostly activators; 320,000 tested, 2.8% active; note: nearly all actives have a fitted effect of over 60% in size
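Huh7 cells stably carrying a Rab9 promoter-luciferase reporter, 1500 cells per well in OP-MEM I with 10% FBS, treated with compound 24 hours at 37C. Luciferase activity read by luminescence after 10 minutes with Amplite reagent.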
ELG1 genotoxic: induces genotoxicity in HEK293T cells with luciferase-tagged ELG1 | HEK293T ELG1-luciferase reporter, luminescence, 16 h | Potency, µM (titrated, usually from 46 µM), usual class: activators | 330,000 tested, 1.3% active; note: nearly all actives have a fitted effect of over 60% in size
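Screening used a luciferase reporter fused to human ELG1 in HEK293T cells. Luminescence was read on a CCD plate imager after 16 hr exposure and 30 min ONE-Glo incubation.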
SMN2 splice up: increases expression of the SMN2 splice variant; HEK293 SMN2-luciferase splicing reporter, luminescence, 30-36 h; Potency, µM (doses to about 46.1 µM), actives largely listed as activators; 210,000 tested, 2.8% active; AID 1458; note: nearly all actives have a fitted effect of over 55% in size
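HEK293 cells carry an SMN2 […]–luciferase reporter in which exon 7 inclusion puts luciferase in frame. Cells were plated 10-12 h before compound addition, then incubated 30-36 h at 37C. ONE-Glo luminescence was read; sodium butyrate at 4.5 mM final served as control.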
FLuc counter: inhibits or activates purified firefly luciferase, miR-21 counter-screen | purified FLuc, Km substrates, luminescence inhibition | AID 588342 | 360,000 tested, 6.9% active | Potency, µM (titrated, usually from 57.5 µM), usual class: inhibitors | P08659; note: nearly all actives have a fitted effect of over 55% in size
Target sequence (P08659 whole entry, looked up): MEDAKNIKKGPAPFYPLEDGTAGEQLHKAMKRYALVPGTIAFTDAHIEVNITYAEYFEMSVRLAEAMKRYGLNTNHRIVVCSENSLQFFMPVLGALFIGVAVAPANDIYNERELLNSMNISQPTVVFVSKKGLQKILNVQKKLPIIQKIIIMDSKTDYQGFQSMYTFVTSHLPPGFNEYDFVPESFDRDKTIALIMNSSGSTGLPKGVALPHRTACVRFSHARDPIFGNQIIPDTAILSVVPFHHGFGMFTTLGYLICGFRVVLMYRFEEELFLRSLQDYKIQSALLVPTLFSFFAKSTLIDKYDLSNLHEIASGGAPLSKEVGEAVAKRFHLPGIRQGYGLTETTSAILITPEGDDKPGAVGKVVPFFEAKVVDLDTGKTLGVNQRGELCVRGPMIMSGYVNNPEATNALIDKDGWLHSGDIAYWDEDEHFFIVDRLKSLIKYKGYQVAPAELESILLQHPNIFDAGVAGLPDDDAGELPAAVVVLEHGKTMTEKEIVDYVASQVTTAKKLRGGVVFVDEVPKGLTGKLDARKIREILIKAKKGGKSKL
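Purified P. pyralis luciferase (10nM final) with 10uM D-luciferin and 10uM ATP (Km levels) in 50mM Tris acetate pH 7.5, 10mM Mg acetate, 0.01% Tween-20, 0.05% BSA; qHTS 6-point titration, ~60 µM downward; luminescence read.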
Hits are given with their value; - = inactive; ? = inconclusive; . = not tested or not shown; [ ] = remark or other dose. Only some compounds are listed: those with a hit (about 7.4% of all), similar ones and a draw of the others. Calls come from the whole dose curve; as a rule, active = well fitted curve in the direction sought with a large enough effect; inconclusive = small, poorly fitted or top-dose-only effect, or another doubt; inactive = no such curve, though single readings can be large; an effect the other way counts as inactive or inconclusive.

SMILES	NPC1 prom act	Rab9 prom act	ELG1 genotoxic	SMN2 splice up	FLuc counter
Cc1cc(N(CCO)Cc2ccccc2)n2nc(-c3ccc(C(C)(C)C)cc3)nc2n1	.	.	.	-	?
COc1cccc(C(=O)OCC(=O)Nc2cc(C)c(C)cc2[N+](=O)[O-])c1	-	-	-	-	-
CCOC(=O)c1cnc2c(C)c(C)ccc2c1Nc1ccc(S(=O)(=O)Nc2ncccn2)cc1	-	-	-	?	19µM
CC(=O)c1sc(NC(=O)c2ccc(F)c(F)c2)nc1C	?	3.2µM	16µM	-	?
COc1ccc(C(=O)/C=C/c2ccccc2)cc1	.	.	.	-	.
COc1ccc(C)cc1NC(=O)C(Cc1ccccc1)NS(=O)(=O)c1cccs1 (stereo not given)	.	.	.	.	-
NC(=O)c1sc2nc(-c3ccco3)ccc2c1N	?	?	?	?	11µM
COc1cc(N/N=C/c2ccc(N(C)C)cc2)ncn1	1.3µM	?	1.2µM	2.2µM	0.85µM
COc1ccc2c(CNCCc3cccs3)c(C(=O)O)n(Cc3ccccc3C)c2c1	.	.	.	.	-
CC(C)OC(=O)c1ccc(COC(=O)c2cccc(-c3nnc(-c4ccccc4)o3)c2)cc1	2.24µM	2.51µM	?	5.01µM	?
CC(C)(C)c1ccc(-c2cc(N)n[nH]2)cc1	-	-	-	-	9.5µM
COc1ccccc1NC(=O)Cn1c(SCC(=O)N(C)c2ccccc2)nc2ccccc21	.	.	.	.	-
CCOc1ccc(NC(=O)CSc2nnc(-c3ccco3)n2C)cc1	-	-	-	-	-
NC(=S)N/N=C/c1ncc(C(F)(F)F)cc1Cl	-	-	?	.	-
Cc1ccccc1NC(=O)c1ccc(OCc2c(C)noc2C)cc1	-	-	-	.	-
CCCCNC(=O)N(C)c1nc2ccccc2s1	?	1.78µM	?	.	13.5µM
CC1(C)CO[C@@H](CC(=O)O)CN1	.	.	.	-	.
COc1ccccc1C(=O)NNC(=O)c1cccc(O)c1	?	?	?	.	12µM
COc1ccc(F)cc1S(=O)(=O)NCCc1c(C)[nH]c2c(Cl)cccc12	.	.	.	.	-
COc1cc(/C=N/c2oc(C)c(C)c2C#N)cc(Br)c1O	-	-	-	.	15µM
O=C(/C=C/c1cccc([N+](=O)[O-])c1)Nc1cccc(NC(=O)c2ccco2)c1	-	-	-	-	19µM
O=C(CSc1nc2ccccc2n1-c1ccccc1)Nc1ncc(Cl)cc1Cl	-	-	-	4.5µM	-
C[C@H]1[C@H](O)[C@@H](C)C=CC=CC=CC=CC=CC=CC=C[C@H](O[C@@H]2O[C@@H](C)[C@H](O)[C@@H](N)[C@@H]2O)C[C@@H]2O[C@](O)(C[C@@H](O)C[C@@H](O)[C@@H](O)CC[C@@H](O)C[C@@H](O)CC(=O)O[C@H]1C)C[C@H](O)[C@H]2C(=O)O	.	.	.	-[9.22 µM]	.
CCOC(=O)c1ccc(NC(=O)CN2C(=O)CSCC2=O)cc1	-	-	-	-	15.1µM
O=C(c1cccs1)N1CCN(Cc2cccc([N+](=O)[O-])c2)CC1	-	-	-	-	-
SMILES	NPC1 prom act	Rab9 prom act	ELG1 genotoxic	SMN2 splice up	FLuc counter
Clc1ccc(-c2csc(N3CCCCCC3)n2)cc1	-	-	-	.	10.7µM
COc1ccc(/C=C/C(=O)c2nc3ccccc3n2CC(=O)c2ccc(OC)cc2)cc1	-	-	-	-	9.53µM
CCC(C)(CC(=O)Nc1nccs1)c1ccccc1 (stereo not given)	-	-	-	.	-
CCOc1ccc(NC(=O)c2[nH]c(C)c(C(C)=O)c2C)cc1	?	?	?	.	15µM
COc1ccc(C(=O)CCNc2ccc3c(c2)OCCO3)cc1	?	-	-	-	13µM
COC(=O)[C@@H](NC(=O)O[C@H]1C(=O)c2cc(OC)ccc2O[C@@H]1c1ccc(OC)c(Br)c1)C(C)C	.	.	.	-	.
COc1ccc(NC(=O)CSc2nnnn2C)cc1S(=O)(=O)N1CCCCC1	-	-	-	.	-
COc1ccc(N2C(=O)CS(=O)(=O)C23C(=O)N(Cc2c(F)cccc2Cl)c2ccccc23)cc1 (stereo not given)	.	.	.	.	-
O=c1ccnc(SCCc2ccccc2)[nH]1	-	-	-	.	-
COc1ccc(/C=C/c2nc(-c3ccccc3O)n[nH]2)cc1OC	?	?	?	?	12µM
CCOC(=O)N1CCc2c(sc(NCc3ccc(OCC)cc3)c2C(=O)Nc2ccc(OC)cc2OC)C1	.	.	.	.	15µM
OCc1nc2ccccc2n1CCCOc1ccccc1	?	?	?	11.2µM	10.7µM
CCOC(=O)CSc1nnc(NC(=O)c2cccc(S(=O)(=O)N3CCCCCC3)c2)s1	-	-	-	-	-
O=C(O)c1cc(-c2ccco2)nc2cc3ccccc3cc12	-	-	-	.	8.5µM
COc1ccc(C(=O)Oc2ccc(/C=N/Nc3ccc(Cl)c(C(=O)O)c3)cc2OC)cc1	?	?	-	.	?
Nc1nonc1-c1nc2ccccc2n1CC(=O)N/N=C/c1ccc(-c2cccc(C(=O)O)c2)o1	-	-	-	-	27µM
O=C(Nc1cccc(F)c1)c1ccc(-c2ccccc2Cl)o1	-	-	?	11.2µM	9.53µM
CCCC(=O)Nc1cc2nn(-c3ccc(OC)cc3)nc2cc1C	.	.	.	-	?
CC(=O)c1c(C)[nH]c(C(=O)COC(=O)Cc2ccccc2F)c1C	.	.	-	.	.
Cc1cc(C(=O)CSc2nnnn2C)c(C)n1-c1ccc2c(c1)OCCO2	3.2µM	2.5µM	10µM	?	24µM
Cc1ccc(S(=O)(=O)C(CNC(=O)c2ccccc2F)c2cccs2)cc1 (stereo not given)	.	.	.	.	-
Cc1ccc(C(=O)N/N=C/c2c[nH]c3ccccc23)o1	-	-	?	.	24µM
COc1ccc(-c2csc(N(C)C(=O)c3cccs3)n2)cc1	?	2.5µM	-	.	6µM
Cc1nc(C)c(-c2csc(Nc3ncccc3C)n2)s1	2.51µM	1.26µM	?	.	6.75µM
Cn1cc(Cl)c(C(=O)Nc2nc3ccccc3s2)n1	?	?	0.461µM	1.78µM	0.953µM
SMILES	NPC1 prom act	Rab9 prom act	ELG1 genotoxic	SMN2 splice up	FLuc counter
Cc1cc(C)c(S(=O)(=O)NCC(c2ccco2)S(=O)(=O)c2cccs2)c(C)c1 (stereo not given)	.	.	.	.	-
CCCCc1nc2c(c3c1C[C@H](C)OC3)CN(C(=O)COC)CC2	.	.	.	-[9.22 µM]	.
CCCCOc1ccc(C(=O)N/C(=C/C=C/c2ccccc2)C(=O)O)cc1	-	-	-	-	15µM
COc1ccc(C(=O)Oc2ccc3ccc(=O)oc3c2)cc1	-	-	-	.	2.7µM
CCC(CC)NC(=O)c1cc(S(=O)(=O)N2CCCCC2)ccc1N1CCOCC1	-	-	-	.	.
COc1ccc(-c2cn(CCO)c(-c3ccncc3)n2)cc1	-	-	-	.	-
O=C(c1ccncc1)N1N=C(c2ccc(Cl)cc2)CC1c1ccccc1O (stereo not given)	-	-	?	.	17µM
COc1cc(NC(=O)c2cc(S(=O)(=O)N3CCCCC3)c[nH]2)cc(OC)c1	-	-	-	.	-
Cc1ccc(C(=O)N2CCN(c3ncccn3)CC2)cc1S(=O)(=O)N1CCCCC1	-	-	-	-	-
O=C(c1ccccc1-c1nc(-c2ccccc2Cl)no1)N1CCOCC1	-	-	-	.	-
Cc1cc(C(=O)CSc2nnc(-c3cccs3)o2)c(C)n1-c1ccccc1	-	-	-	-	6.75µM
Cc1ccc(NC(=O)Nc2cnccn2)cc1	?	?	?	.	16.9µM
CCOc1ccc2[nH]c(=O)c(C(c3nnnn3Cc3ccco3)N3CCN(C)CC3)cc2c1 (stereo not given)	-	-	?	.	-
Cc1cc(C(=O)COC(=O)c2ccc[nH]c2=O)c(C)n1-c1ccccc1F	0.32µM	0.4µM	?	.	1.5µM
COc1cc(/C=C/C(=O)OCC(=O)NCCN2C(=O)CSC2=O)ccc1OCC#N	-	-	-	.	-
O=C(Nc1cccc(O)c1)c1cc(-c2ccccc2F)no1	.	.	.	.	-
CCOc1ccc2nc(NC(=O)CSC3=NCCS3)sc2c1	?	?	?	-	15µM
